Molecules are shown by their SMILES. Screen size: about 220,000 compounds; about 930 (0.42%) were called active. No stated cut-off is given here; in the data, active means inhibition above about 50%; inactive means the rest. What follows is part of a selection rich in actives, with near analogues and random picks from the rest.

Usually inhibition stands for the change of the read-out against control, counted positive when it falls.

The target in the experiment is Glycoprotein 42 (Epstein-Barr virus (strain AG876)) (UniProt Q1HVG2). Put plainly: EBV glycoprotein 42 binding blockers – biochemical, uHTS, fluorescence polarization, primary screen (AID 1085). The settings on record: Fluorescence polarization binding assay, mP read-out; stronger effect = higher value; tested at 21.74 µM.
Chain of Glycoprotein 42 (Epstein-Barr virus (strain AG876)) (Q1HVG2 whole entry, looked up): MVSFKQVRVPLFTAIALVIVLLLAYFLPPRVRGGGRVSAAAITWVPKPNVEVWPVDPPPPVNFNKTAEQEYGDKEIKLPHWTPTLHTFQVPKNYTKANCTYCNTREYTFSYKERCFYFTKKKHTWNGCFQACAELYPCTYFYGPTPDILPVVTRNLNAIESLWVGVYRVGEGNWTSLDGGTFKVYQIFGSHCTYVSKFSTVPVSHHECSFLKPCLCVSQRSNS
Consider `Cc1cc(SCC(=O)NCCN2C(=O)CSC2=O)nc2ccccc12`, for which the inhibition was -6.4% (inactive).
To `CC(C)CNC(=O)COC(=O)c1ccccc1OCC(=O)Nc1ccc(Br)cc1` belongs -2.14% (inactive).
`Cn1c(=O)n(C)c2cc(/C=N/NC(=O)c3cccc(Br)c3)ccc21`: the inhibition was -5.32% (inactive).
With `O=C(Nc1ccc([N+](=O)[O-])cc1)C1CC12CCC2` (configuration not stated), the inhibition is 18.7% (inactive).
To `COc1cc(C(CCN2CCN(c3ccccc3)CC2)c2c(OC)cc(OC)c3ccc(=O)oc23)cc(OC)c1OC` (configuration not stated) belongs -16.3% (inactive); to `COc1ccc(C2C=C(c3ccc(Br)cc3)Nc3nc(NS(C)(=O)=O)nn32)cc1` (configuration not stated), 80.6% (active); to `COc1ccc(/C(C)=N/NC(=O)CCC(=O)Nc2ccc(Cl)cc2Cl)c(OC)c1`, -0.68% (inactive).
To `O=C(Nc1ccc(N2CCN(C(=O)c3ccccc3)CC2)c(Cl)c1)c1ncn[nH]1` belongs -5.31% (inactive).
To `O=C(O)CS/C(=C\c1ccc(F)cc1)c1nc2ccccc2s1` belongs -2.63% (inactive); to `CCOC(=O)C1=C(c2ccccc2)N=C2SCC(=O)N2C1c1ccc(O)c(OC)c1` (configuration not stated), -7.62% (inactive); to `Cc1nc2ccccc2cc1C(=O)N/N=C/c1ccc([N+](=O)[O-])cc1`, -3.69% (inactive).
Turning to `COc1ccc(-c2nc(CS(=O)CC(=O)NCc3ccccn3)c(C)o2)cc1` (configuration not stated), the inhibition is 117% (active).
To `O=C(Cc1cccs1)Nc1nnc(C2CC2)s1` belongs -0.17% (inactive).
On to `Cc1no[n+]([O-])c1COc1ccccc1/C=C1\NC(=S)NC1=O`, for which the inhibition is -22.4% (inactive).
The figure for `Cc1nn(C)cc1N1C(=O)c2cccc3c(N)ccc(c23)C1=O` is 149% (active).
To `Cc1c(NC(=S)NCc2ccc(F)cc2)cccc1[N+](=O)[O-]` belongs -0.91% (inactive); to `CCOCCCNC(=S)N1CCC(NC(=O)C2CCCCC2)CC1`, -2.69% (inactive).
Take `COc1cc(N2CCCC2)c(OC)cc1/C=C(/C#N)c1cccc(Br)c1`: the inhibition was 112% (active).
To `COc1ccc(/C=N/NC(=O)CNC(=O)c2ccc(S(=O)(=O)N3CCCC3)cc2)c(OC)c1` belongs -7.62% (inactive); to `CCc1nnc(NC(=O)Cc2cccs2)s1`, 15.8% (inactive).
To `CCCCCC(=O)Nc1ccc(C(=O)N/N=C/c2ccc([N+](=O)[O-])cc2)cc1` belongs -19.6% (inactive); to `Cc1ccc(NC(=S)Nc2ncccc2C)c(C)c1`, -9.14% (inactive); to `CCN(CC)S(=O)(=O)c1ccc(N2CCOCC2)c(NC(=O)C2COc3ccccc3O2)c1` (configuration not stated), -2.58% (inactive).
For `FC(F)(F)Oc1ccc(-c2cn3cccnc3n2)cc1`, the inhibition is -6.62% (inactive).
To `N#C/C(=C(/O)Cc1cccc2ccccc12)c1nc2ccccc2s1` belongs 4% (inactive).
The figure for `CCO[C@H]1OC(C(=O)N2CCCCCCC2)=C[C@@H](c2ccc(C(F)(F)F)cc2)[C@@H]1CCCO` is 116% (active).
The figure for `COc1ccc([N+](=O)[O-])cc1NC(=O)c1ccc(N(Cc2ccccc2C)S(C)(=O)=O)cc1` is -6.7% (inactive).
Consider `O=C(CCCCCN1C(=O)c2cccc3cccc(c23)C1=O)NCc1ccco1`, for which the inhibition was -16.7% (inactive).
Turning to `O=C(Cc1ccc(Br)cc1)N1CCN(c2ccccn2)CC1`, the inhibition was 4.9% (inactive).
To `O=S(=O)(c1ccc(F)cc1)N1CCN(C(=S)NC2CCCC2)CC1` belongs -9.24% (inactive); to `Cc1cccc(NC(=S)NC23CN4CN(CN(C4)C2)C3)c1`, -1.99% (inactive).
To `CCN(CC)c1ccc2cc(C(=O)O)c(=O)oc2c1` belongs -20.2% (inactive); to `COc1cc(/C=N\Nc2nc(-c3cccs3)c(NC(C)=O)s2)ccc1O`, -5.81% (inactive).
To `O=C(Nc1nnc(Cc2ccccc2)s1)c1cnccn1` belongs 58.2% (active); to `Cc1occc1C(=O)N1CCCc2ccccc21`, -1.51% (inactive); to `CSc1cc(C)[nH]c(=O)n1`, 6.61% (inactive).
On to `FC(F)(F)c1ccc(-n2cn[nH]c2=S)cc1`, for which the inhibition is -0.1% (inactive).
To `C=CCn1c(CSc2nc3ccccc3s2)nnc1SCC(=O)NCc1ccco1` belongs 50.6% (active); to `CCOC(=O)CC1C(=O)NCCN1c1nc2c(C)cccn2c(=O)c1/C=C1\SC(=S)N(C(C)CC)C1=O` (configuration not stated), -14.8% (inactive).
For the molecule `CCN1CC=C2C(C#N)=C(N)C(C#N)(C#N)[C@H](c3ccoc3)[C@H]2C1`, the inhibition was 56.6% (active).
The figure for `CC1=C(C(=O)OCc2ccccc2)C(c2ccco2)n2ncnc2N1` (configuration not stated) is 4.92% (inactive).
On to `Cc1ccc(C)c(SCc2nc3sc(C(=O)O)c(C)c3c(=O)[nH]2)c1`, for which the inhibition is -9.06% (inactive).
To `C/C(=N/NC(=O)CN1CCN(S(=O)(=O)c2ccc(Br)cc2)CC1)c1ccncc1` belongs -10.4% (inactive); to `O=C(N/N=C/c1ccco1)c1csc2c1CCCC2`, -15.1% (inactive); to `COC(=O)C1=C(C)Nc2ncnn2C1c1ccco1` (configuration not stated), 6.95% (inactive).
To `c1ccc(-c2oc3ncnc(N4CCOCC4)c3c2-c2ccccc2)cc1` belongs 0.89% (inactive); to `CCNC(=O)CC1C(=O)N(c2ccc(OC)cc2)C(=S)N1CCc1ccncc1` (configuration not stated), -17.4% (inactive); to `O=C1c2ccccc2-c2ncnc3c(N4CCOCC4)cc(N4CCOCC4)c1c23`, 51.8% (active).
The figure for `COC(=O)Cc1nc2ccccc2[nH]1` is -12.7% (inactive); for `CCN(CC)P(=O)(Nc1ccc(SC(F)F)cc1)c1ccc(N(C)C)cc1NC(=O)c1ccco1` (configuration not stated) it is -14.5% (inactive).
As to `Cc1cc2nc3c(=O)n(Cc4ccccc4)c(=O)[nH]c3nc2cc1N`, the inhibition is 135% (active).
Turning to `Cc1cccn2c(=O)c(/C=C3\SC(=S)N(CC(C)C)C3=O)c(NCCCOC(C)C)nc12`, the inhibition was 137% (active).
The figure for `Cc1cc(N2CCN(S(=O)(=O)c3ccc(C)c(C)c3)CC2)c2ccccc2n1` is 12.3% (inactive); for `N#Cc1cccc(Nc2c3c(nc4ccccc24)CCCC3)c1` it is 5.27% (inactive).
To `O=C(COC(=O)CNS(=O)(=O)c1ccccc1)NC12CC3CC(CC(C3)C1)C2` belongs -4.36% (inactive).
On to `O=C(C1=C(O)C(=O)N(CCOCCO)C1c1ccccn1)c1cccs1` (configuration not stated), for which the inhibition was -10.3% (inactive).
To `COc1ccc(N2C(=O)c3cccc4cccc(c34)C2=O)nn1` belongs 15.4% (inactive).
To `CCOC(=O)c1sc(NC(=O)CSc2nc(C)cc(C(F)(F)F)n2)c(C#N)c1C` belongs -17.3% (inactive); to `CCO[C@H]1OC(C(=O)N2CCOCC2)=C[C@@H](c2ccc3c(c2)OCO3)[C@@H]1CCCO`, -9.61% (inactive).
The figure for `Cc1c(C(=O)Nc2cccc(Cl)c2)cn2c(nc3ccccc32)c1C#N` is -23.4% (inactive).
Consider `O=C(C1=C(O)C(=O)N(c2ncccn2)C1c1cccs1)c1ccco1` (configuration not stated), for which the inhibition was 65.7% (active).
To `CSc1ccccc1NC(=O)CN(C)CC(=O)Nc1cccc(Br)c1` belongs -0.02% (inactive); to `CCOc1ccc2nc(NCCNS(=O)(=O)c3ccccc3)c(C#N)cc2c1`, -8.9% (inactive).
The figure for `CC(=O)NC(NC(=S)Nc1c(C)n(C)n(-c2ccccc2)c1=O)C(Cl)(Cl)Cl` (configuration not stated) is -9.48% (inactive).
To `C/C(CC(=O)N1CCN(C=O)CC1)=N\NC(=O)c1ccc(Br)cc1` belongs 8.36% (inactive); to `O=C(N/N=C/c1ccc(OCc2ccccc2)cc1)c1ccc(O)cc1`, -4.07% (inactive); to `CN1CCN(CCNC(=O)Nc2ccc([N+](=O)[O-])cc2)CC1`, -6.33% (inactive).
Take `COc1ccc(OCC(=O)NN2Cc3ccccc3C2=N)cc1`: the inhibition was -18.4% (inactive).
The figure for `COc1ccc(-c2nc(CS(=O)CC(=O)N3CCc4ccccc4C3)c(C)o2)cc1` (configuration not stated) is -1.18% (inactive); for `COc1ccc(N(CCC#N)S(=O)(=O)c2ccc(Cl)cc2)cc1` it is -7.41% (inactive).
The figure for `COc1ccc(NC(=O)Cn2c(=O)n(Cc3ccco3)c(=O)c3ccccc32)cc1` is -3.89% (inactive); for `COc1ncnc2c1N=C1CC(C)(C)CC(N)=C1S2` it is 81.4% (active).
To `O=C(COc1ccc(-c2ccccc2)cc1)NN=C1CCCC1` belongs -13.3% (inactive).
For the molecule `Oc1[nH]c2ccc(Br)cc2c1N=Nc1nn[nH]n1`, the inhibition is -11.8% (inactive).
The figure for `O=C(/C=C/c1cn(-c2ccccc2)nc1-c1ccc2c(c1)OCCO2)NCCCN1CCOCC1` is -12.9% (inactive); for `O=c1cc(CO)oc(C(Nc2cccc([N+](=O)[O-])c2)c2ccccn2)c1O` (configuration not stated) it is -4.92% (inactive).
The figure for `O=C(Nc1ccc(Cl)cc1)C1c2cccc[n+]2CC(=O)N1Cc1ccc2c(c1)OCO2` (configuration not stated) is -27% (inactive); for `CC1=CC(=C(C#N)c2nc3ccccc3s2)C=C(C)N1c1ccc(F)cc1F` it is 176% (active).
The figure for `Cc1ccc(-c2cnc(NC(=O)CCC(=O)N(C)Cc3ccccc3)n2C)cc1` is 4.29% (inactive); for `CCOC(=O)N/N=C1\CC(C)S(=O)(=O)c2ccc(Cl)cc21` (configuration not stated) it is 0.18% (inactive); for `CC(C)Oc1ccc(Oc2ccc(C(F)(F)F)cn2)cc1` it is 6.36% (inactive).
`COc1ccc(NC(=O)COc2ccc(C(=O)OCC(=O)N(C)C3CCS(=O)(=O)C3)cc2OC)cc1` (configuration not stated): the inhibition was -11.6% (inactive).
The figure for `Clc1cccc(CN2COc3c(cc(Cl)c4cccnc34)C2)c1` is 1.66% (inactive); for `COc1ccc2nc(N3CCCC(O)C3)c(C#N)cc2c1` (configuration not stated) it is 46.9% (inactive); for `Cc1cccc(N)c1SC1CCCCC1O` (configuration not stated) it is -8.15% (inactive).
The figure for `CCCCN1C(=O)CC(N2CCOCC2)C1=O` (configuration not stated) is -40.1% (inactive).
To `CCOc1ccc2nc(N3CCCN(C(=O)Nc4ccccc4C)CC3)c(C#N)cc2c1` belongs 53.8% (active); to `NC1=NC(=O)C2(COC(c3ccccc3Cl)OC2)S1` (configuration not stated), -11.7% (inactive).
Take `CCO[C@@H]1OC(C(=O)N2CCOCC2)=C[C@H](C)[C@H]1CCCO`: the inhibition is -7.59% (inactive).
To `Cc1sc2nc(CC(N)=O)[nH]c(=O)c2c1-c1ccccc1` belongs -7.12% (inactive); to `N#C/C(=C\c1ccccc1C(F)(F)F)C(=O)Nc1ccccc1F`, -19.9% (inactive).
To `CCN(CC)S(=O)(=O)c1ccc(Cl)c(C(=O)NC(C)C(c2cccs2)N2CCCC2)c1` (configuration not stated) belongs -7.74% (inactive).

The record behind these values is PubChem BioAssay AID1085 (Emory University Molecular Libraries Screening Center, 2008).
